Source: PubChem BioAssay AID588517 (NMMLSC, 2011)
The whole screen tested about 1,700 compounds, of which about 65 (4%) were called active.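 Rule for the calls: active = fluorescence ratio to DMSO above its plate's cutoff, the plate mean ratio plus 5 SD (cut at about 210% in these data); inactive = the rest.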 A selection follows.

Assay: intrinsic fluorescence of compounds, yeast control strain – S. cerevisiae AD/pABC3, flow cytometry, Cherry Pick1 set, artefact control for antifungal efflux pump inhibitor project, confirmation (AID 588517);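 note: unstained yeast with no Nile Red so the signal is compound autofluorescence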
Settings: S. cerevisiae AD/pABC3, compound fluorescence, at 10 µM, hits give high values

Fluorescence ratio to DMSO, inactive:
O=S(=O)(c1ccccc1)N1CCc2ccccc21 163%
O=C(CNC(=O)c1ccc(-c2ccccc2)cc1)OCc1ccc(Cl)cc1 110%
COc1ccccc1NC(=O)C1CCCN1S(=O)(=O)c1ccc(Cl)cc1 (stereo unspecified) 108%
O=C(Cc1ccccc1)NCC1OCCc2ccccc21 (stereo unspecified) 109%
CC(/C=C/c1ccccc1)=N\NC(=O)C1CC1(C)c1ccccc1 (stereo unspecified) 94.4%
CCNC(=O)c1c(O)c2cccc3c2n(c1=O)CC3 83.8%
CCCCCC(=O)Nc1ccc(C(=O)N/N=C/c2ccc([N+](=O)[O-])cc2)cc1 103%
Cc1cccc(NC(=O)COc2ccccc2C)n1 95%
Cc1ccc(Cn2c(C)nc3c(c2=O)c2nc4ccccc4nc2n3Cc2ccco2)cc1 105%
COc1ccc(C(=O)C2CCCN(Cc3cccn3-c3ccccn3)C2)c(C)c1 (stereo unspecified) 109%
CCOC(=O)c1c(NC(=S)NC(=O)c2ccco2)sc2c1CCCC2 81.2%
Cc1oc2cc3oc(=O)ccc3cc2c1C 104%
NNC(=O)COc1ccc(C2SCCS2)cc1 85.2%
Cc1ccc(Cn2nnc3c(=O)[nH]c(C4CCN(S(=O)(=O)/C=C/c5ccccc5)CC4)nc32)cc1 110%
CCCc1nnc(SCC(=O)Nc2ccc(C(=O)OCC)cc2)o1 116%
COc1ccc(S(=O)(=O)N2CCOC2CNC(=O)C(=O)NCc2ccc(F)cc2)cc1 (stereo unspecified) 113%
Cc1nc2c(C(=O)NCc3ccc4c(c3)OCO4)c[nH]n2c(=O)c1Cc1ccccc1F 84.3%
C=CCC[C@@H](Cc1ccc(F)cc1)C(=O)OC[C@H](Cc1c[nH]c2ccccc12)NC(=O)[C@@H](CC=C)CC(=O)N(CCO)Cc1ccccc1 92.1%
Cc1cc(C)cc(NC(=O)C(OC(=O)c2ccc(O)cc2)c2ccccc2)c1 (stereo unspecified) 103%
Cc1ccc2c(c1)NC(=O)[C@@]1(C)[C@@H](c3ccccc3)[C@H]3COc4ccc(Cl)cc4[C@@H]3N1C2=O 103%
CCNc1c(NS(=O)(=O)c2ccc(C3CCCCC3)cc2)c(=O)oc2ccccc12 94%
O=C(/C=C/c1c(Cl)cccc1Cl)NCc1ccccc1 98.2%
CC(/C=N/NC(=O)c1cc(-c2ccc3ccccc3c2)n[nH]1)=C\c1ccco1 88.7%
O=C(NCc1ccccc1)C(=O)NCC1OCCN1S(=O)(=O)c1ccc(Br)cc1 (stereo unspecified) 90.8%
Cc1csc(NC(=O)c2ccc(-c3ccc(Cl)cc3Cl)o2)n1 96.6%
CCOc1ccccc1/C=c1\sc2nc(-c3ccco3)nn2c1=O 126%
CCOC(=O)CNC(=O)CSc1nnnn1-c1cc(C)ccc1C 101%
Cc1ccc2[nH]c3c(=O)n(CC(=O)NCCc4ccc(Cl)cc4)ncc3c2c1 107%
Cc1ccc(OCc2cc(C(=O)N(C)CCc3ccccc3)no2)cc1C 106%
CCCCOc1ccc(C(=O)NCC(=O)OCC(=O)c2c(N)n(C)c(=O)n(C)c2=O)cc1 97.6%
COc1ccc(C(=O)NC(=S)Nc2ccc(N3CCCC3)cc2)cc1OC 102%
Cc1cc(C(=O)Nc2ccc(C)c(S(=O)(=O)N3CCOCC3)c2)c2ccccc2n1 91.8%
COc1cccc(NC(=O)CN(C)C(=O)/C=C/c2cc(OC)ccc2OC)c1 91.9%
Cc1nn(C)cc1C(=O)Nc1ccccc1Br 85.7%
O=C1NC(=O)C2C1C(c1ccc([N+](=O)[O-])cc1)=NN2Cc1ccccc1 (stereo unspecified) 152%
COc1ccccc1CSc1ncc(-c2ccc([N+](=O)[O-])cc2)[nH]1 110%
COc1ccc(C(=O)NC2CC(C)(C)Cc3c2cnn3-c2ccccc2)c(OC)c1 (stereo unspecified) 100%
CCCCCCCCCCCCCCCC(=O)OC/C=C(C)/C=C/C=C(C)/C=C/C1=C(C)CCCC1(C)C 106%
COc1ccc(NC(=S)N2CCc3cc(OC)c(OC)cc3C2)cc1 102%
Cc1cc(/C=N/NC(=O)CC2(C)OCCO2)c(C)n1-c1ccc(Cl)c(Cl)c1 102%
CCOc1ccc(C2/C(=C(/O)c3ccc4c(c3)CC(C)O4)C(=O)C(=O)N2CCCn2ccnc2)cc1 (stereo unspecified) 107%
COc1ccc(C(=O)NC2CCCc3c2cnn3-c2cccc(C)c2C)c(OC)n1 (stereo unspecified) 92.9%
COc1ccc2[nH]c3c(C)c4cc[n+](C)cc4c(C)c3c2c1 115%
Cc1ccc(/C=C(\C#N)C(=O)Nc2cccc3ncccc23)o1 98.6%
CCCc1nc(N2CCN(C)CC2)c2sc(=S)n(-c3ccccc3)c2n1 99.3%
CC(C)C(=O)N1CCC2(CC1)Oc1ccc(F)cc1C(=O)C21CC(c2ccccc2)=NO1 (stereo unspecified) 97.8%
CSCCC(NS(=O)(=O)c1ccc(C)cc1)C(=O)N1CCCC1 (stereo unspecified) 90.1%
O=C(CSc1nnc(-c2cccnc2)n1Cc1ccco1)c1ccc(Cl)c(Cl)c1 104%
CSCCC(NC(=O)COc1ccccc1)C(=O)OCCOc1ccc(Br)cc1 (stereo unspecified) 93.4%
O=C(Nc1ccc(NC(=O)c2cccs2)cc1)c1ccc2ccccc2c1 109%
COc1cccc(-c2sc3ccc(OC)cc3c2-c2ccc(OCCN3CCCCC3)cc2)c1 103%
Cc1nn(C)cc1N1C(=O)c2cccc3c(N)ccc(c23)C1=O 111%
Cc1c(CCOC(=O)CC23CC4CC(CC(C)(C4)C2)C3)sc[n+]1Cc1ccc([N+](=O)[O-])cc1 106%
Cc1ccc(N=C2NC(=O)/C(=C/C=C/c3ccco3)S2)cc1C 104%
COc1ccc2sc(-c3ccccc3OC)c(-c3ccc(OCCN4CCCC4)cc3)c2c1 112%
CCOc1ccc(/C=C2\SC(=S)N(NC(=O)c3ccncc3)C2=O)cc1OC 100%
CCc1ccc(NC(=O)Cn2ncn3c(cc4ccccc43)c2=O)cc1 105%
O=C(CCCCCn1c(=O)[nH]c2ccccc2c1=O)NCCc1c[nH]c2ccccc12 110%
CN(C)S(=O)(=O)c1cc(C(=O)Nc2ccn(C)n2)c(Cl)cc1Cl 93.7%
CCCCN1C(=O)/C(=C/C=C2/C=Cc3ccccc3N2CC)SC1=S 68.5%
COc1ccccc1/C=C/C=N/n1c(-c2ccc(Cl)cc2Cl)n[nH]c1=S 101%
COc1ccc(-c2sc3ccccc3c2-c2ccc(OCCN3CCOCC3)cc2)cc1 108%
O=C(Cc1ccc(Br)cc1)N1CCN(c2ccccn2)CC1 98.2%
COc1ccc(/C=C(\C#N)c2c[nH]c3ccccc23)cc1 106%
O=C(OCc1ccc(-c2ccccc2)cc1)c1cccc(O)c1 116%
CCOc1ccc2nc(Cl)c(C3CC(c4ccccc4)=NN3C(=O)c3cccs3)cc2c1 (stereo unspecified) 95.5%
C/C(N)=C(/C#N)C(=O)COC(=O)c1cc(-c2cccc(Br)c2)nc2ccccc12 110%
CC1CCc2c(sc(NC(=O)c3ccc(Cn4cc(Br)cn4)o3)c2C(N)=O)C1 (stereo unspecified) 100%
O=C(CN1C(=O)C2C3CCC(C3)C2C1=O)Oc1ccc2ccccc2c1 (stereo unspecified) 107%
CN1CCN(S(=O)(=O)c2ccc(NC(=S)NC(=O)C3CC3)cc2)CC1 106%
CC12CCC(C(=O)N(c3cccc(Cl)c3)C1=O)C2(C)C (stereo unspecified) 102%
O=C(Cn1c(COc2ccccc2)nc2ccccc21)Nc1cc(Cl)c(Cl)cc1Cl 93.4%
CN=C(c1ccccc1)c1c(C)cccc1C 103%

Fluorescence ratio to DMSO, active:
CCn1c(/C=C/c2ccc([N+](=O)[O-])o2)nc2ccccc2c1=O 431%
CC[n+]1cc(C)ccc1/C=C/c1ccc(N(C)C)cc1 1680%
C[n+]1ccc(/C=C/c2c[nH]c3ccccc23)cc1 385%
